Our source for the inhibition values is ChEMBL document CHEMBL1961873, “Compounds: GSK PKIS; Assays: Nanosyn kinase panel” (2012).

The target of experiment [1] is RAF proto-oncogene serine/threonine-protein kinase (Homo sapiens) (UniProt P04049). Particulars: at 1 µM.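 Also: values are the mean percent inhibition of CRAF.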
For experiment [2], the target named is T1, Interleukin-1 receptor-associated kinase 4 (Homo sapiens) (UniProt Q9NWZ3).
T1 sequence (whole entry): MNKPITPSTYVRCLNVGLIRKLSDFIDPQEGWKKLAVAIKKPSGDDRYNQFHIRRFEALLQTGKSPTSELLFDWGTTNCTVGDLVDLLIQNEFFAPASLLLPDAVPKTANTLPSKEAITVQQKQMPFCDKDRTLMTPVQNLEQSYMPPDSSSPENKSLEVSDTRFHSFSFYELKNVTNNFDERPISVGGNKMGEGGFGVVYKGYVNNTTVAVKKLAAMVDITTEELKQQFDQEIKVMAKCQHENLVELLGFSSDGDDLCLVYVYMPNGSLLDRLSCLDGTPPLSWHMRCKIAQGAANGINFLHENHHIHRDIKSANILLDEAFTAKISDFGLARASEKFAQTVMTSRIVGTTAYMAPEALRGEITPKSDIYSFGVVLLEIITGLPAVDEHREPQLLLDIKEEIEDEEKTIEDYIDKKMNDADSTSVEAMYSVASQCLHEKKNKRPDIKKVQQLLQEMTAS
To be noted: at 0.1 µM.

The target in experiment [3] is T1, Interleukin-1 receptor-associated kinase 4 (Homo sapiens). Particulars: at 1 µM.
Experiment [4] deals with Leucine-rich repeat serine/threonine-protein kinase 2 (Homo sapiens) (UniProt Q5S007). Particulars: at 0.1 µM.
The target is the same in experiment [5]. Particulars: at 1 µM.
In experiment [6] the test system is Leucine-rich repeat serine/threonine-protein kinase 2 (Homo sapiens), Q5S007 [G2019S]. To be noted: at 0.1 µM.
Experiment [7] has the same test system. Particulars: at 1 µM.

Sequence of Leucine-rich repeat serine/threonine-protein kinase 2 (Homo sapiens) (Q5S007 whole entry): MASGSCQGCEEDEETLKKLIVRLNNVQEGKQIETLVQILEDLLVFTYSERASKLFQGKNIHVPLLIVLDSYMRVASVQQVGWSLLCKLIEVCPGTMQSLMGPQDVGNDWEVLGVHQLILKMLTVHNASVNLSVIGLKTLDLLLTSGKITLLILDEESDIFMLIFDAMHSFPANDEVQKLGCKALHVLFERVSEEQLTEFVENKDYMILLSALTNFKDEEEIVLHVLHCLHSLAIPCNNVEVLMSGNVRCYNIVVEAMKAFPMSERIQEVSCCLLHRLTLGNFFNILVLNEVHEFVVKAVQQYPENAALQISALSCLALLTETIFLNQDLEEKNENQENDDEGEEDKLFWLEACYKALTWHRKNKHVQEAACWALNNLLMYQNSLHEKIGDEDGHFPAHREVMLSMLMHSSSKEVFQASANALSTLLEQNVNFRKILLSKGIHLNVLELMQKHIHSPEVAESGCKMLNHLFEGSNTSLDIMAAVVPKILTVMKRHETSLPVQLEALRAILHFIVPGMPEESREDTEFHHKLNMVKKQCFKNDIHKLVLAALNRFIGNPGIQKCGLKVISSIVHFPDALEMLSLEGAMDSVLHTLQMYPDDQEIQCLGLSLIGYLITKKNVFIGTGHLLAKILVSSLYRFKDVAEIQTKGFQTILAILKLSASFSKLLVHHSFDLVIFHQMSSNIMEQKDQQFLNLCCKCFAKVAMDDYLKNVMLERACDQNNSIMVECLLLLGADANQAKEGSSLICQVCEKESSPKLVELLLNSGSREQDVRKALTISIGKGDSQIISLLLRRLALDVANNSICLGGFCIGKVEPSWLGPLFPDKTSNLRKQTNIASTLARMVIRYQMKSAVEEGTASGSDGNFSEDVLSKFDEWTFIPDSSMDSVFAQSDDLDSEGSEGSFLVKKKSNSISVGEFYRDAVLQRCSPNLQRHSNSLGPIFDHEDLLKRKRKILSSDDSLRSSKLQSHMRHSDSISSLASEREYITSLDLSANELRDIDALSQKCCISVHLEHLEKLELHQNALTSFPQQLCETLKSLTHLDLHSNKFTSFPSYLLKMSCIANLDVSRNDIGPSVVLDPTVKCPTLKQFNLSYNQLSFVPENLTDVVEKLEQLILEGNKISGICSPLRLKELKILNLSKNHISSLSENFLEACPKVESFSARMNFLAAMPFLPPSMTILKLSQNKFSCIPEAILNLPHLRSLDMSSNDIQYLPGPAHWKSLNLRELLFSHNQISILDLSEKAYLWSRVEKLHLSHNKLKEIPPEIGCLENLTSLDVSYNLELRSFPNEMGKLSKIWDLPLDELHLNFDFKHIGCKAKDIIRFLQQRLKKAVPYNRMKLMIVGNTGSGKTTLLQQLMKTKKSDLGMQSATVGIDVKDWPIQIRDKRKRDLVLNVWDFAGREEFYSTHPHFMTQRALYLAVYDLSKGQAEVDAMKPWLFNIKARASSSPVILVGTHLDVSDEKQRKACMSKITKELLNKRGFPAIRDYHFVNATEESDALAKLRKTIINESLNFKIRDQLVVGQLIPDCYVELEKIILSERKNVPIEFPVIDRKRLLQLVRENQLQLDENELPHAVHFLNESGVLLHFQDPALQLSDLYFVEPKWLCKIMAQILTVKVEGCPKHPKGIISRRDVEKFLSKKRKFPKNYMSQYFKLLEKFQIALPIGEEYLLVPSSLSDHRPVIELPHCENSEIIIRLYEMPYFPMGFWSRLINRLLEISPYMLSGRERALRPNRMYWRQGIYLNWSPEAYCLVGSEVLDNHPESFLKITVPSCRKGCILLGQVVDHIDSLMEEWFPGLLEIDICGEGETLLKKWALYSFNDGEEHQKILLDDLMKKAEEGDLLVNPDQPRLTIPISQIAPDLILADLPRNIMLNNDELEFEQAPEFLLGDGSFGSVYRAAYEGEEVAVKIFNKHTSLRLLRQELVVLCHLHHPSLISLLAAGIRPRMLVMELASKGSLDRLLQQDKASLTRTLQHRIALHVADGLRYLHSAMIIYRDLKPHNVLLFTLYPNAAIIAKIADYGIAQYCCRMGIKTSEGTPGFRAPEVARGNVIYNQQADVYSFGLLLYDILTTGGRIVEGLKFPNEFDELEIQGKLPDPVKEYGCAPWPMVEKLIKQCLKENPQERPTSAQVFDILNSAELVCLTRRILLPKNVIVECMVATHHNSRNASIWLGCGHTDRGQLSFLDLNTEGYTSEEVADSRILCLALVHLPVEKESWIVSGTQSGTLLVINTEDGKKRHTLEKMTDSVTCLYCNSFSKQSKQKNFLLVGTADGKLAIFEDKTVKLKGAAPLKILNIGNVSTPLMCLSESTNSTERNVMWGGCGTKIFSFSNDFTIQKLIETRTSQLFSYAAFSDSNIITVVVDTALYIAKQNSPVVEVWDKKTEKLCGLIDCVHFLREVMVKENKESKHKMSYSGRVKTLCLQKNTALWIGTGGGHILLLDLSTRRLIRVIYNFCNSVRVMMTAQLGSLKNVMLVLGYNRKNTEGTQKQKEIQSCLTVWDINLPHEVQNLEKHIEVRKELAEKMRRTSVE
Sequence of RAF proto-oncogene serine/threonine-protein kinase (Homo sapiens) (P04049 whole entry): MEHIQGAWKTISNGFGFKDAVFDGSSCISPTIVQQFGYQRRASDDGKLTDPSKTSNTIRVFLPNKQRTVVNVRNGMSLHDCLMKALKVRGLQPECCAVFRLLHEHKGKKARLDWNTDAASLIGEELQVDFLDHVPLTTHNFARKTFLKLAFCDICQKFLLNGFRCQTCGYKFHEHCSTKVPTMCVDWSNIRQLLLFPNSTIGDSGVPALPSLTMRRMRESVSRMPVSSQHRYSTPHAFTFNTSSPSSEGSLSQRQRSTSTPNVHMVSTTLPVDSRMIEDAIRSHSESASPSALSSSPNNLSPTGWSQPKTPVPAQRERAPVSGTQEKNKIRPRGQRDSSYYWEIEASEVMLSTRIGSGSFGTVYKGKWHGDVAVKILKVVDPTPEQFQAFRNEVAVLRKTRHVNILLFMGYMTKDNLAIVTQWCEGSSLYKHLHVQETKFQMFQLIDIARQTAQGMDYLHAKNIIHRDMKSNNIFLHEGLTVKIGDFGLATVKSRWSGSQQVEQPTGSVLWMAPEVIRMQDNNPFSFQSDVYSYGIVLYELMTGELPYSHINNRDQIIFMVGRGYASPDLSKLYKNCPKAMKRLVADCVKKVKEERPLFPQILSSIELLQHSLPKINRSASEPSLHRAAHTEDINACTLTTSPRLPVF
Sequence of Leucine-rich repeat serine/threonine-protein kinase 2 (Homo sapiens), Q5S007 [G2019S] (Q5S007 whole entry G2019S): as the sequence (Q5S007 whole entry) above, with G2019S counted along it

Take `CCn1c(-c2nonc2N)nc2c(C#CC(C)(C)O)nc(O[C@@H](CN)c3ccccc3)cc21`: the inhibition in experiment [1] was -0.12%; in experiment [2] it was 2.57%; in experiment [3], -0.97%; in experiment [4], 1.02%; in experiment [5] it was 12.4%; in experiment [6] it was 5.6%. The inhibition in experiment [7] turned out to be 35.9%.

Turning to `CCn1c(-c2nonc2N)nc2c(C#CC(C)(C)O)ncc(OC[C@@H]3CCCN3)c21`, the inhibition in experiment [1] is 0.33%; in experiment [2], 0.18%; in experiment [3] it was 0.53%; in experiment [4], 0.96%; in experiment [5], 7.88%; in experiment [6], 2.98%. In experiment [7], the inhibition was 12.5%.

With `COc1cc(C=NNc2ncnc3c2cnn3Cc2ccccc2)ccc1O`, the inhibition in experiment [1] was 8.55%; in experiment [2], 1.48%; in experiment [3], -1.52%; in experiment [4], -2.34%; in experiment [5], 3.59%; in experiment [6], 1.06%. In addition, in experiment [7], the inhibition stood at 10.1%.

On to `COc1cc2c(cc1Nc1nc(Nc3ccsc3C(N)=O)c3cc[nH]c3n1)N(C(=O)CN(C)C)CCC2`, for which the inhibition in experiment [1] was -4.6%; in experiment [2], -1.66%; in experiment [3] it was -1.26%; in experiment [4], 80.8%; in experiment [5], 86.2%; in experiment [6] it was 63%. Besides, in experiment [7], the inhibition was 61.2%.

As to `NC(=O)c1sc(-n2cnc3cc(C(F)(F)F)ccc32)cc1OCc1ccccc1Br`, the inhibition in experiment [1] amounted to 5.05%; in experiment [2] it was 0.4%; in experiment [3] it was 1.13%; in experiment [4], 3.39%; in experiment [5], 6.23%; in experiment [6], 3.66%. Besides, the inhibition in experiment [7] was 6.47%.

As for `Cc1cc(-c2ccco2)cc(C)c1/C=C/c1cncc(-c2nn[nH]n2)c1`, the inhibition in experiment [1] is -5.34%; in experiment [2], -0.17%; in experiment [3] it was -0.12%; in experiment [4], 4.45%; in experiment [5] it was 8.02%; in experiment [6], 5.52%. Further, in experiment [7], the inhibition stood at 5.78%.

Regarding `NS(=O)(=O)c1ccc(-c2ccc3c(NC(=O)C4CC4)n[nH]c3c2)cc1`, the inhibition in experiment [1] was 9.01%; in experiment [2], -1.93%; in experiment [3], 1.48%; in experiment [4], 2.77%; in experiment [5], 2.56%; in experiment [6], 3.47%. Besides, the inhibition in experiment [7] was 7.51%.

Turning to `COc1cccc(COc2cc(-n3cnc4ccccc43)sc2C(N)=O)c1`, the inhibition was 0.06% in experiment [1]; -1.12% in experiment [2]; -1.16% in experiment [3]; 2.35% in experiment [4]; 14.6% in experiment [5]; 5.15% in experiment [6]. Further, in experiment [7], the inhibition is 31.2%.

Turning to `CCn1c(-c2nonc2N)nc2c(C#CCN)ncc(OCCCN)c21`, the inhibition in experiment [1] is 1.98%; in experiment [2] it was 1.9%; in experiment [3], -2%; in experiment [4], 3.78%; in experiment [5], 5.71%; in experiment [6], 4.23%. Besides, the inhibition in experiment [7] was determined as 12.1%.

With `Nc1nonc1-c1nc2cnccc2n1C1CCCCC1`, the inhibition was 13.7% in experiment [1]; 2.08% in experiment [2]; -1.3% in experiment [3]; 4.67% in experiment [4]; 20% in experiment [5]; 9.49% in experiment [6]. Besides, in experiment [7], the inhibition stood at 45.5%.

For the compound `Fc1ccc(-c2ncn(C3CCNCC3)c2-c2ccnc(Oc3ccccc3)n2)cc1`, the inhibition in experiment [1] is 1.07%; in experiment [2] it was 0.54%; in experiment [3], 0.35%; in experiment [4], -5.14%; in experiment [5], -7.49%; in experiment [6], -2.28%. In addition, the inhibition in experiment [7] is -0.98%.

As for `NS(=O)(=O)c1ccc(N/C=C2\C(=O)Nc3ccc4ncsc4c32)cc1`, the inhibition was 0.21% in experiment [1]; 1.82% in experiment [2]; 2.58% in experiment [3]; 17.8% in experiment [4]; 58.6% in experiment [5]; 29.4% in experiment [6]. Further, in experiment [7], the inhibition amounted to 58.9%.

With `COc1cccc(-n2ncc3c(N/N=C/c4ccncc4)ncnc32)c1`, the inhibition in experiment [1] was 3.93%; in experiment [2] it was 2.61%; in experiment [3], 4.07%; in experiment [4] it was 4.32%; in experiment [5], 16.6%; in experiment [6], 7.97%. Further, in experiment [7], the inhibition is 37.4%.

Take `CCn1c(-c2nonc2N)nc2c(C#CC(C)(C)O)ncc(OCC3CCNCC3)c21`: the inhibition in experiment [1] was 1.08%; in experiment [2], -1.36%; in experiment [3], 1.24%; in experiment [4], -2.92%; in experiment [5], 5%; in experiment [6] it was 1.31%. The inhibition in experiment [7] came out at 16.7%.
